In PubChem BioAssay AID1645882 (National Center for Advancing Translational Sciences (NCATS), 2021):
Several values for one entry are separate records, joined by “and”; a condition that tells them apart may be missing. Equal values may be shown once. In all, about 16,000 compounds went through this assay and about 120 (0.75%) were called active. Roughly 4% stayed inconclusive and do not appear here. Calls follow the shape of the dose curve; as a rule, active = well fitted inhibition curve with a large enough effect; inconclusive = small, poorly fitted or top-dose-only effect; inactive = no such curve, though single readings can be large or run the other way. Many of the other results were omitted from the sample, so actives are more common in it than they were.

What follows are molecules tested against Rap guanine nucleotide exchange factor 3 (Homo sapiens) (UniProt O95398) (assay: Validation qHTS for antagonist of cAMP-regulated guanine nucleotide exchange factor 3 (EPAC1)). Details: EPAC1 Rap1B-BODIPY-GDP exchange, fluorescence; series mostly up to 150 µM; activity change, negative = inhibition: at the top concentration.
Sequence of Rap guanine nucleotide exchange factor 3 (Homo sapiens) (O95398 whole entry, looked up): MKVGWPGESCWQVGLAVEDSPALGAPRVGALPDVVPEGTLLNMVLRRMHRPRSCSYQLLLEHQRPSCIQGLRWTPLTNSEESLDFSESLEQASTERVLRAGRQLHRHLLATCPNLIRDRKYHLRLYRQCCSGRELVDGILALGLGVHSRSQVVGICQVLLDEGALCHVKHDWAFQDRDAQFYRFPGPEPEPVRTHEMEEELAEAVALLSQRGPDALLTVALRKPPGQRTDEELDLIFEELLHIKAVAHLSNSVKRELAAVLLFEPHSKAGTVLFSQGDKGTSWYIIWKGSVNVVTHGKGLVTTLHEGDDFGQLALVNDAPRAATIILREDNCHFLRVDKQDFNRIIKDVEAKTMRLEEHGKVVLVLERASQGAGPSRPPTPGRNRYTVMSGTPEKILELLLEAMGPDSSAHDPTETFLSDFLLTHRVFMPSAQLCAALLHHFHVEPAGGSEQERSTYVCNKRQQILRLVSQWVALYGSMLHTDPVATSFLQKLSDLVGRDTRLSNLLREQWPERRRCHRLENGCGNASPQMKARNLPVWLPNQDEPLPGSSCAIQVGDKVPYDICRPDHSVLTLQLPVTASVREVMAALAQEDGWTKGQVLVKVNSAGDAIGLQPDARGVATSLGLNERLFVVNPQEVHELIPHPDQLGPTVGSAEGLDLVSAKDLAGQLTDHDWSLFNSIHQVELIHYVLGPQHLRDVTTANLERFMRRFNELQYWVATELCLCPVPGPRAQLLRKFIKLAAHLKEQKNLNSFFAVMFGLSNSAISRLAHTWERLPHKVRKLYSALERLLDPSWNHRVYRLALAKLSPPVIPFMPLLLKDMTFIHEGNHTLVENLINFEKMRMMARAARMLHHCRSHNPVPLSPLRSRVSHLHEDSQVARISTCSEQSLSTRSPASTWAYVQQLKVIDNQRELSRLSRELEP
Summary of the method: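 EPAC1 (100 nM) mixed with 250 nM RAP1B-BODIPY-GDP and 50 uM GDP; compounds in concentration series, 5 min at room temperature. Fluorescence (ex 480/em 540 nm) read every 5 min for 30 min; normalized to ATA control and DMSO.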
Also: nearly all actives have a fitted effect of over 75% in size.
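For activity change, negative = inhibition in this document: plate controls were DMSO for no effect and ATA control for full effect.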
Potency is read from the fitted curve at half-maximal effect.

| SMILES | Potency | activity change, negative = inhibition |
| --- | --- | --- |
| Fc1ccc(Nc2ccnc(-c3ccc4c(c3)OCO4)n2)cc1 | – | -16.5% (inactive) |
| O.O.O.O.O.O.O.O=S(=O)([O-])[O-].[Co+2] | 100 µM (active) | – |
| CN(C)c1ccc(/C=C2/C(=O)Nc3ccccc32)cc1 | – | -18.9% (inactive) |
| CSc1nc(C(=O)NCc2nc(-c3cccc(NC(=O)c4ccc(C)s4)c3)oc2C)cs1 | – | 5.03% (inactive) |
| CN(Cc1cnc2ccccn12)C1CCN(c2cccc(NC(=O)c3cccnc3)c2)CC1 | – | -5.71% (inactive) |
| COc1ccc(C(=O)N2CCC3(CC2)CN(c2ncccn2)C3)cc1 | – | 1.47% (inactive) |
| O=C(Nc1ccc(C(=O)O)c(O)c1)c1ccccc1 | – | 4.9% (inactive) |
| CN(C)c1ccc(/C=C2\C(=O)Nc3ccccc32)cc1 | – | -9.59% [at 75.8 µM] (inactive) |
| Cc1ccc(S(=O)(=O)O)cc1C | – | 11.8% (inactive) |
| O=c1c(-c2ccccc2)coc2cc(O)cc(O)c12 | 79.4 µM (active) | – |
| O=C(c1nc2ncccn2n1)N1CCOc2ccc(C(O)C(c3ccccc3)c3ccccc3)cc2C1 (stereo not given) | – | -1.68% (inactive) |
| CC(C)C(N)C(=O)NC(Cc1c[nH]c2ccccc12)C(=O)O (stereo not given) | – | 18.5% (inactive) |
| CCCCCCCCCCCCC(O)C(=O)O (stereo not given) | – | -12.9% [at 15.3 µM] (inactive) |
| O=C(Nc1nccs1)[C@@H]1CC=C[C@@H]2CCN(Cc3ccccc3)C(=O)[C@@H]21 | – | 7.38% (inactive) |
| C/C1=C2N=C(/C=C3N=C(/C(C)=C4\[N-]C(C(CC(N)=O)C4(C)CCC(=O)NCC(C)OP(=O)([O-])OC4C(CO)OC(n5cnc6cc(C)c(C)cc65)C4O)C4(C)N=C1C(CCC(N)=O)C4(C)CC(N)=O)C(CCC(N)=O)C\3(C)C)C(CCC(N)=O)C/2(C)CC(N)=O.[CH3-].[Co+3] (stereo not given) | 50.1 µM (active) | – |
| N#C/C(=C\c1ccc(O)c(O)c1)C(N)=O | inactive | – |
| CCCCCCCCN1[C@@H](CC(=O)O)c2cc(C(F)(F)F)ccc2S1(=O)=O | inactive | – |
| Oc1ccc2c(c1)OC(c1ccc(O)c(O)c1)C(O)C2 (stereo not given) | – | 20.8% (inactive) |
| Cc1cccc(C(=O)NCc2nc(-c3cccc(NC(=O)C4CCCN(C)C4)c3)oc2C)n1 (stereo not given) | – | 12.9% (inactive) |
| Cc1cc(N)c2cc(NC(=O)Nc3ccc4nc(C)cc(N)c4c3)ccc2n1 | 28.2 µM (active) | – |
| COc1ccc(SC[C@H](C)CN2CC[C@H](C(C)(C)C)CCC2=O)cc1 | – | -22.7% (inactive) |
| O=C(Nc1ccccc1)O[C@@H]1C[C@H]2CCCC(=O)N3CC[C@@H](C1)[C@@H]23 | – | -2.16% (inactive) |
| Nc1nc2c(c(=O)[nH]1)N(C=O)C(CNc1ccc(C(=O)NC(CCC(=O)O)C(=O)O)cc1)CN2 (stereo not given) | – | 12.1% (inactive) |

| SMILES | Potency | activity change, negative = inhibition |
| --- | --- | --- |
| Nc1ccc(O)cc1 | – | -22.7% [at 320 µM] (inactive) |
| C[N+](C)(CCCCCC[N+](C)(C)C1c2ccccc2-c2ccccc21)C1c2ccccc2-c2ccccc21 | – | 25.9% (inactive) |
| COc1cc([C@@H]2c3cc4c(cc3C(OC3OC5COC(C)OC5C(O)C3O)C3COC(=O)[C@@H]32)OCO4)cc(OC)c1O (stereo not given in full) | – | 11.4% (inactive) |
| Oc1ccc(CCNCCCCCCNCCc2ccccc2)cc1O | – | 19% (inactive) |
| CCCCCCCCCCCCCCCCC(C(=O)O)C(O)(CC(=O)O)C(=O)O (stereo not given) | 35.5 µM (active) | – |
| Cc1ccc(C2(O)CCN(CCCC(=O)c3ccc(F)cc3)CC2)cc1 | – | 26.2% (inactive) |
| O=C(O)/C=C/c1ccc2c(c1)S(=O)(=O)N(C1CCCC1)[C@H]2CC(=O)O | inactive | – |
| CC(C)(O)c1ccccc1CC[C@@H](SCC1(CC(=O)O)CC1)c1cccc(/C=C/c2ccc3ccc(Cl)cc3n2)c1 | 79.4 µM (active) | – |
| COc1ccccc1CCn1c(=O)cnc2cncnc21 | – | 9.6% (inactive) |
| O=c1c(O)c(-c2ccc(O)cc2)oc2cc(O)cc(O)c12 | inactive | – |
| C=CC1=C(C)C2=CC3=NC(=C(CC(=O)[O-])C4=NC(=C(C)C4=C([O-])[O-])C=c4[n-]c(c(C)c4CC)=CC1=N2)C(CCC(=O)[O-])C3C.[Cu+2].[Na+].[Na+].[Na+] (stereo not given) | 89.1 µM (active) | – |
| N#C/C(=C\c1ccc(O)c(O)c1)C(=O)OCCc1cccs1 | 39.8 µM (active) | – |
| c1csc(CNc2ncncc2-c2ccoc2)c1 | – | 7.04% (inactive) |
| O=S1(=O)CCO[C@H]2CCCC[C@@H]2N1Cc1ccccc1Br | – | -3.34% (inactive) |
| CCc1oc2ccccc2c1C(=O)c1cc(Br)c(O)c(Br)c1 | 100 µM (active) | – |
| O=C1c2c(O)cccc2[C@@H]([C@@H]2O[C@H](CO)[C@@H](O)[C@H](O)[C@H]2O)c2cc(CO)cc(O)c21 | – | 4% (inactive) |
| O=C(O)CCCc1ccccc1 | – | 13.7% (inactive) |
| CN(C)C(=O)CCSC(SCCC(=O)O)c1cccc(/C=C/c2ccc3ccc(Cl)cc3n2)c1 (stereo not given) | – | -25.4% (inactive) |
| O=c1cc(-c2ccc(O)c(O)c2)oc2cc(O)cc(O)c12 | 50.1 µM (active) and 39.8 µM (active) | – |
| O=C(Nc1ccc(/C=C/c2ccc(NC(=O)c3cc(S(=O)(=O)O)c4cccnc4c3O)cc2S(=O)(=O)O)c(S(=O)(=O)O)c1)c1cc(S(=O)(=O)O)c2cccnc2c1O | 44.7 µM (active) | – |
| Cc1cc(-c2ccc(N=Nc3ccc4c(S(=O)(=O)O)cc(S(=O)(=O)O)c(N)c4c3O)c(C)c2)ccc1N=Nc1ccc2c(S(=O)(=O)O)cc(S(=O)(=O)O)c(N)c2c1O | 20 µM (active) and 50.1 µM (active) and 31.6 µM (active) | – |
| CC(=O)N1CCC2(CC1)CN(c1cccc(-c3ccccc3)c1)C2 | – | 4.97% (inactive) |
